The source of these data is PubChem BioAssay AID777 (Sanford-Burnham Center for Chemical Genomics, 2007).

Screen size: about 96,000 compounds; about 19,000 (20%) were called active. Not all results are given here. Unmarked numbers belong to inactive results.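 The calls were made as follows: active = blocking of liver enzyme CYP2C9 beyond about 50% at 5 µM (limit read from the data); inactive = the rest.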

The target in the assay is Cytochrome P450 2C9 (Homo sapiens) (UniProt P11712). Nature of the assay: blockers of cytochrome P450 2C9 activity – biochemical, luminescence, ADME assay, primary screen (AID 777). The note with it: CYP2C9 Supersomes, luciferin-H conversion, at 5 µM, stronger effect = higher value.
Chain of Cytochrome P450 2C9 (Homo sapiens) (P11712 whole entry, looked up): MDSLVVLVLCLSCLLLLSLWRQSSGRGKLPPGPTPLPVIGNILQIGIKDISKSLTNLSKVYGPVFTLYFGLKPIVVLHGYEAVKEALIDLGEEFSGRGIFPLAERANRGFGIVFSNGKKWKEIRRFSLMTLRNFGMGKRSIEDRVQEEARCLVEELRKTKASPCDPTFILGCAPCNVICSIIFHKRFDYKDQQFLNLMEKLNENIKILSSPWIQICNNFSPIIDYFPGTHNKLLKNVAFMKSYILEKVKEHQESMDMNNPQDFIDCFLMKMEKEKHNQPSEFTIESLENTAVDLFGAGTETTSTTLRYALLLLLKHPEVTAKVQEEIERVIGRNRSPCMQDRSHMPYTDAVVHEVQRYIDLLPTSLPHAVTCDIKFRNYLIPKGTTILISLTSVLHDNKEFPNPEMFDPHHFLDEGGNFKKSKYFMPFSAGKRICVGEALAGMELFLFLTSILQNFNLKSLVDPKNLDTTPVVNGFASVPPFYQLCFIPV
Consider `O=C1CSC(c2ccc(Cl)cc2)N1` (configuration not stated), for which the inhibition is -1%. For `CCOC(=O)N1CCN(Cc2oc(CO)cc(=O)c2O)CC1` the value was -4.5%; for `COCC(C)N=CC1=C(O)CC(C)(C)CC1=O` (configuration not stated), -5.7%; for `Cc1noc(C)c1S(=O)(=O)N(CC(=O)NCc1ccc(Cl)cc1)c1ccc2c(c1)OCO2`, 68.9% (active). To `CCOC(=O)CSc1nnc(CNC(=O)Cc2ccccc2)n1-c1ccccc1OC` belongs 8.6%; to `CCc1nnc(NC(=O)CSc2nnc(-c3ccncc3)n2Cc2ccccc2)s1`, 26.1%. Take `CCc1cccc2c(C=C(C#N)C#N)cn(CC(=O)N3CCCCC3)c12`: the inhibition was 0%. For the compound `Cc1nn(C)c(Oc2ccccc2)c1[N+](=O)[O-]`, the inhibition is 29.1%. In the case of `O=C(COC(=O)CCC(=O)c1cccs1)NCc1ccco1`, the inhibition was 2.9%. For `O=[N+]([O-])c1c(NCCO)cc(Sc2nc3ccccc3s2)c2nonc12` the value was 12.3%. For `CCOC(=O)CNC(=O)CSc1nnc(COc2ccc(Cl)cc2)n1CC` the value was 19.6%; for `COc1ccc(N2C(=O)C3CCCN3C2c2cccc(OC)c2)cc1` (configuration not stated), 16.3%; for `NS(=O)(=O)c1ccc(Nc2nc(-c3ccccc3)cs2)cc1`, 58% (active). `CN=C1S/C(=C\c2ccc(Sc3ccc(Cl)cc3)o2)C(=O)N1C`: the inhibition was 29.4%. Regarding `CCC(C)(C)NC(=O)C(c1cccn1C)N(Cc1ccc(C)cc1)C(=O)Cn1nnc2ccccc21` (configuration not stated), the inhibition is 28.4%.

With `O=C(CN1CCN(c2ccc(Cl)cc2)CC1)N1CCCC1`, the inhibition was 57.4% (active). Consider `O=C(Nc1nncs1)c1ccccc1NS(=O)(=O)c1cccs1`, for which the inhibition is 76.4% (active).

Consider `CSCCC(NS(=O)(=O)c1ccc2c(c1)oc(=O)n2C)C(=O)NC1CCCc2ccccc21` (configuration not stated), for which the inhibition was -0.6%.

As for `Cc1nnc(N(Cc2ccco2)C(=O)c2ccno2)s1`, the inhibition is 11.2%. To `CCCCNC(=O)C1CCCNC1=O` (configuration not stated) belongs -10.4%.

On to `CCC(=O)OCc1c(C(F)(F)F)nn(C)c1Oc1cccc(C(F)(F)F)c1`, for which the inhibition was 34%. As to `O=S(=O)(Nc1nccs1)c1ccc2c(c1)OCCO2`, the inhibition is -23.3%. To `CCC(=O)NC(=Nc1nc2ccccc2s1)NC(=O)CC` belongs -88.9%; to `CCNS(=O)(=O)c1ccc(NC(=O)Nc2cccc(C(F)(F)F)c2)cc1`, 34.1%; to `Cc1nc([N+](=O)[O-])nn1C12CC3CC(CC(Br)(C3)C1)C2`, 18.8%. For `CCC(C)NC(=O)CSC1=Nc2ccccc2C2=NC(CCC(=O)NCc3ccco3)C(=O)N12` (configuration not stated) the value was 67.8% (active). Regarding `CC(=O)Nc1ccc(S(=O)(=O)N2CCC(N(C)CCC(C)C)CC2)cc1`, the inhibition is 19.4%.
